Source: PubChem BioAssay
Compounds with a hit are over-represented: about 2.3% of the library has one in this group of screens.
MEKK2 WT-MEK5 = raises or lowers MEK5 binding to wildtype human MEKK2 PB1 domain; AID 1531; Q9Y2U5; bead flow cytometry, Alexa488-MEK5 binding to MEKK2 WT; actives lie on both sides; actives 1.1% (n = 290,000); binding response (% of control), % at 10 µM; in the data active = binding response below about 67% or above about 130%
UBC13 inh = human UBC13 polyubiquitination inhibition | actives 0.47% (n = 330,000) | P61088 | AID 485273 | UBC13 polyubiquitin chain formation, TR-FRET | inhibition, % at 20 µM; in the data active = inhibition above about 45%, passing the limit was not always enough
Target sequence (P61088 whole entry, looked up): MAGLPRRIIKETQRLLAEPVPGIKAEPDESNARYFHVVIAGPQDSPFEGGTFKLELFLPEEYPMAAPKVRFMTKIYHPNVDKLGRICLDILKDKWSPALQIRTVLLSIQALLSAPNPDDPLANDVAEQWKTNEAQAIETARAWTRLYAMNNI
MEKK2mut PB1 HTS = signal of MEK5 binding to mutant human MEKK2 PB1 domain | bead flow cytometry, Alexa488-MEK5 binding to MEKK2 mutant | percent response, % at 10 µM | actives 0.35% (n = 290,000) | AID 1530; in the data active = percent response above about 24%, passing the limit was not always enough
MEKK3 PB1 HTS = modulators (inhibitors or enhancers) of MEK5 binding to human MEKK3 PB1 domain; AID 1529; bead-based flow cytometry, Alexa488-MEK5 binding to MEKK3; actives lie on both sides; 0 = blocked by unlabeled MEK5, 100 = vehicle; binding response (% of control), % at 10 µM; actives 1.4% (n = 290,000);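 active = binding response more than 3 SD above or below the average of its plate-row segment, actives on both sides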;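 also: Alexa488 bead fluorescence after subtracting the streptavidin-only scavenger bead signal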
MEKK2wt confirm = raises or lowers MEK5 binding to wildtype human MEKK2, retest. actives 2.4% (n = 5,900). AID 1892. bead flow cytometry, Alexa488-MEK5 binding to MEKK2 WT; actives lie on both sides. shares compounds with MEKK3 PB1 HTS. binding response (% of control), % at 10 µM; in the data active = binding response below about 16% or above about 210%; inactive = in between
MEKK2mut-MEK5 = signal of MEK5 binding to mutant human MEKK2, retest; shares compounds with MEKK3 PB1 HTS; bead flow cytometry, Alexa488-MEK5 binding to MEKK2 mutant; percent response, % at 10 µM; actives 2% (n = 5,900); AID 1893; in the data active = percent response mostly above about 71%, no sharp cut-off; inactive = mostly below about 38%;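 also: higher means compound restores mutant binding toward wildtype level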
MEKK3-MEK5 inh = MEKK3-MEK5 PB1 inhibition, single concentration confirmation. shares compounds with MEKK3 PB1 HTS. bead flow cytometry, Alexa488-MEK5 binding to MEKK3; stronger effect = lower value. binding response (% of control), % at 10 µM. actives 1.8% (n = 5,900);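 active = binding response below 72% of control, or above a set upper limit, though filed actives all read lower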;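 also: 100% = DMSO only wells and 0% = binding blocked by excess unlabeled MEK5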
Numbers without * were called inactive; / = not tested or not shown; [ ] = dose if it differs, or a comment.

SMILES | MEKK2 WT-MEK5 | UBC13 inh | MEKK2mut PB1 HTS | MEKK3 PB1 HTS | MEKK2wt confirm | MEKK2mut-MEK5 | MEKK3-MEK5 inh
Cn1cccc1/C=C(/C#N)C(N)=S | 101 | 10 | -1 | 113 | / | / | /
COc1ccc(CCNc2cc(C)nc3c(-c4ccccc4)cnn23)cc1OC | 107 | 8 | -1 | 111 | / | / | /
CC1CC(C)CN(C(=O)c2ccc3c(c2)N(Cc2ccccc2)CCS3)C1 (centres undefined) | 92 | 25 | -4 | 94 | / | / | /
C/C(=N\NC(=O)Cn1nc(C)c([N+](=O)[O-])c1C)c1ccc(Cl)s1 | 114 | -3 | 31 | 128* | 95 | 0 | 100
CC(C)CC(=O)NC(=S)Nc1cccc(NC(=O)c2ccccc2)c1 | 105 | 3 | -1 | 154* | 105 | 3 | 103
COc1cc(/C=N/n2cnnc2)ccc1OC(=O)c1ccncc1 | 70 | 2 | -9 | 56*[inhibitor] | 97 | -5 | 98
CSCC[C@H](NC(=O)[C@@H]1Cc2c([nH]c3ccccc23)C2c3ccccc3C(=O)N21)C(=O)NCC1CCCO1 (some centres undefined) | 98 | 8 | -1 | 101 | / | / | /
CC(=O)Nc1ccc(NC(=S)NC(=O)/C=C/c2ccco2)cc1 | 16*[inhibitor] | -1 | -12 | 40*[inhibitor] | 101 | -2 | 100
COc1ccc2c(c1)c(C(C)=O)c(C)n2-c1ccccc1 | 86 | 0 | -8 | 76*[inhibitor] | 104 | 4 | 110
CC[N+]1=C(C)C(C)(C)c2cc(C)ccc21 | 77 | 5 | -3 | 100 | / | / | /
CC(=O)Nc1ccc(S(=O)(=O)NCCNc2ccccc2[N+](=O)[O-])cc1 | 112 | -52 | 0 | 128* | 106 | -2 | 106
C=CCOc1c2ccc(C(=O)NCCc3ccc(C)cc3)cc2nn1C | 123 | 11 | 14 | 126* | 68 | -14 | 93
COc1ccc(C(=O)C[n+]2cccc3cc(C)ccc32)cc1 | / | -8 | 241* | 97 | 104 | -5 | 99
CC(C)[C@H](NS(=O)(=O)c1ccccc1)C(=O)Nc1ccccc1N1CCOCC1 | / | 14 | / | / | / | / | /
CN(C)C(CNc1ncccn1)c1ccccc1 (centres undefined) | 94 | -6 | 0 | 97 | / | / | /
Cc1ccccc1Nc1nnc(SCC(=O)Nc2ccccc2[N+](=O)[O-])s1 | 105 | -17 | 0 | 133* | 96 | -1 | 102
c1ccc(CN2CCC(Nc3ncnc4sccc34)CC2)cc1 | 129 | 22 | 51* | 105 | 125 | 12 | 103
Cn1cccc1CC(=O)NNC(=S)Nc1ccc(F)cc1 | 105 | -7 | -1 | 104 | / | / | /
C#CCOCCOCCOCCNc1nc(N2CCN(C(=O)[C@H](CCC(=O)O)n3cc(C(N)Cc4ccc(O)cc4)nn3)CC2)nc(N2CCN(C(=O)[C@H](Cc3cc4ccccc4[nH]3)n3cc(C(N)CC(C)C)nn3)CC2)n1 (some centres undefined) | 145* | 20 | 29 | 107 | 120 | 8 | 102
O=C(CSc1nnc(-c2ccco2)o1)N1c2ccccc2CCc2ccccc21 | 85 | 5 | -11 | 80*[inhibitor] | 102 | 7 | 101
O=S(=O)(NCCOc1ccccc1Cl)c1ccc2oc3ccccc3c2c1 | / | 11 | / | / | / | / | /
O=C(N/C(=C\c1cccs1)C(=O)N1CCOCC1)c1ccco1 | 96 | -9 | -3 | 100 | / | / | /
COc1ccc(NC(=S)N2CCN(C(=O)c3ccccc3)CC2)cc1 | 96 | 1 | -5 | 103 | / | / | /
CCCOc1ccc(C(=O)Nc2ccc3c(c2)OCO3)cc1 | 109 | 8 | 11 | 111 | / | / | /
CCOC(=O)Cc1csc(NC(=O)CCC(=O)O)n1 | 101 | -4 | 0 | 93 | / | / | /
COCCCNC(=O)c1cc2cc([N+](=O)[O-])cc(OC)c2oc1=O | 51 | -19 | -16 | 39*[inhibitor] | 105 | 5 | 105
CCOC(=O)N(Cc1ccccc1)Cc1ccc(C(=O)N[C@@H](Cc2ccccc2)C(=O)O)cc1 | / | -2 | / | / | / | / | /
O=C(O)C1Sc2[nH]c(=O)sc2C2c3ccc(O)cc3OC(=O)C12 (centres undefined) | 97 | -9 | 1 | 84 | / | / | /
C/C(=N\N=C\c1ccc(N(C)C)cc1)c1cccc([N+](=O)[O-])c1 | 99 | -1 | -1 | 73*[inhibitor] | 104 | 11 | 108
CC(C)c1ccc(NC(=O)CSc2n[nH]c(=O)n2Cc2ccco2)cc1 | 104 | -7 | 1 | 104 | / | / | /
